Results reported in PubChem BioAssay AID1159580 (chemical genetic matrix, 2015).
Values joined by “and” are separate entries in the source; they are usually repeats but may differ in a detail not shown here. Equal values may be shown once. Screen size: about 5,500 compounds; about 2,000 (36%) were called active. Another 18% or so got no clear call; they are omitted. No stated cut-off is given here; in the data, active means normalized growth mostly below about 0.91 (no sharp cut-off); inconclusive means no clear call, values can overlap the other calls; inactive means mostly above about 0.92. This is one part of the list.

Experiment: chemical genetic growth profiling, strain panel (AID 1159580);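 further: tested at 20 µM; growth read once vehicle control cultures reached saturation at 30 °C; 1 = growth at the plate median or of vehicle wells; lower values mean less growth of the strain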
Settings: growth OD
[1] = S. cerevisiae deletion strains, locus YHR030C, strain SLT2, active compounds read low
[2] = S. cerevisiae deletion strains, locus YHR079C, strain IRE1, active compounds read low
[3] = S. cerevisiae deletion strains, locus YJL095W, strain BCK1, active compounds read low
[4] = S. cerevisiae deletion strains, locus YJR066W, strain TOR1, active compounds read low
[5] = S. cerevisiae deletion strains, locus YLR113W, strain HOG1, active compounds read low
[6] = S. cerevisiae deletion strains, locus YNL183C, strain NPR1, active compounds read low
[7] = S. cerevisiae deletion strains, locus YOR231W, strain MKK1, active compounds read low
[8] = S. cerevisiae deletion strains, locus YPL256C, strain CLN2, active compounds read low
[9] = S. cerevisiae deletion strains, locus YAL040C, strain CLN3, active compounds read low
[10] = S. cerevisiae deletion strains, locus YCL061C, strain MRC1 (second series), active compounds read low
[11] = S. cerevisiae deletion strains, locus YDR150W, strain NUM1, active compounds read low
[12] = S. cerevisiae deletion strains, locus YDR363W, strain ESC2, active compounds read low
[13] = S. cerevisiae deletion strains, locus YER002W, strain NOP16, active compounds read low
[14] = S. cerevisiae deletion strains, locus YMR263W, strain SAP30, active compounds read low
[15] = S. cerevisiae deletion strains, locus YMR307W, strain GAS1, active compounds read low
[16] = S. cerevisiae deletion strains, locus YNL128W, strain TEP1, active compounds read low
[17] = S. cerevisiae deletion strains, locus YNL153C, strain GIM3, active compounds read low
[18] = S. cerevisiae deletion strains, locus YNL175C, strain NOP13, active compounds read low
[19] = S. cerevisiae deletion strains, locus YNL197C, strain WHI3, active compounds read low
[20] = S. cerevisiae deletion strains, locus YNL224C, strain SQS1, active compounds read low
[21] = S. cerevisiae deletion strains, locus YOR083W, strain WHI5 (second series), active compounds read low
[22] = S. cerevisiae deletion strains, locus YGR229C, strain SMI1, active compounds read low
[23] = S. cerevisiae deletion strains, locus YJR075W, strain HOC1, active compounds read low
[24] = S. cerevisiae deletion strains, locus YPL055C, strain LGE1, active compounds read low
[25] = S. cerevisiae deletion strains, locus YPL241C, strain CIN2, active compounds read low
[26] = S. cerevisiae deletion strains, locus YAL013W, strain DEP1, active compounds read low
[27] = S. cerevisiae deletion strains, locus YNL322C, strain KRE1, active compounds read low

Measured: normalized growth

C[N+]12CC[C@@]34c5ccccc5N5C(=O)CC6OCC=C(C1)[C@H](CC32)[C@@H]6C54 (stereo partly drawn)
inactive: [1] 1.02 | [2] 1 | [3] 0.99 | [4] 0.942 | [5] 0.995 | [6] 0.933 | [7] 0.998 | [8] 0.986

N[C@@H](Cn1cc(I)c(=O)[nH]c1=O)C(=O)O
inactive: [9] 0.979 | [10] 0.992 | [11] 0.988 | [12] 1.01 | [13] 0.979 | [14] 1 | [15] 0.992 | [16] 0.977 | [17] 1.03 | [18] 0.993 | [19] 1 | [20] 0.99 | [21] 0.998

CCCn1c(=O)[nH]c(=O)c2[nH]cnc21
inactive: [9] 1.05 | [10] 1.01 | [12] 1.02 | [13] 0.999 | [22] 1 | [23] 1 | [18] 1.01 | [19] 1.01 | [20] 1 | [21] 1 | [24] 1.02 | [25] 1.01

O=c1[nH]c(=O)n([C@H]2C[C@H](O)[C@@H](CO)O2)cc1/C=C/Br
inactive: [26] 1.02 | [9] 0.98 | [10] 1 | [11] 0.994 | [12] 1.03 | [13] 0.977 | [14] 0.998 | [15] 1.01 | [16] 0.944 | [17] 0.999 | [18] 0.964 | [19] 0.936 | [20] 0.994 | [27] 0.999 | [21] 0.999 | [24] 0.998 | [25] 0.99

COc1ccc(CCCOc2cc(CCn3ccnc3)ccc2OC)cc1
inactive: [13] 1.03

CCN(CCCCOC(=O)c1ccc(OC)c(OC)c1)C(C)Cc1ccc(OC)cc1 (stereo not drawn)
inactive: [26] 0.982 | S. cerevisiae deletion strains, locus YBR021W, strain FUR4, active compounds read low 0.989 | S. cerevisiae deletion strains, locus YBR229C, strain ROT2, active compounds read low 0.95 | S. cerevisiae deletion strains, locus YCL029C, strain bik1, active compounds read low 0.99 | S. cerevisiae deletion strains, locus YDL035C, strain GPR1, active compounds read low 0.972 | S. cerevisiae deletion strains, locus YDL074C, strain BRE1, active compounds read low 0.987 | S. cerevisiae deletion strains, locus YDL101C, strain DUN1, active compounds read low 0.988 | S. cerevisiae deletion strains, locus YDL134C, strain PPH21, active compounds read low 0.988 | S. cerevisiae deletion strains, locus YDL185W, strain tfp1, active compounds read low 0.991 | S. cerevisiae deletion strains, locus YDL192W, strain arf1, active compounds read low 0.982 | S. cerevisiae deletion strains, locus YDR101C, strain arx1, active compounds read low 0.995 | [11] 0.96 | S. cerevisiae deletion strains, locus YDR162C, strain NBP2, active compounds read low 0.977 | S. cerevisiae deletion strains, locus YDR318W, strain mcm21, active compounds read low 0.999 | S. cerevisiae deletion strains, locus YDR388W, active compounds read low 0.998 | S. cerevisiae deletion strains, locus YDR502C, strain sam2, active compounds read low 0.98 | S. cerevisiae deletion strains, locus YEL061C, strain CIN8, active compounds read low 0.979 | S. cerevisiae deletion strains, locus YER110C, active compounds read low 0.963 | S. cerevisiae deletion strains, locus YER155C, strain BEM2, active compounds read low 0.999 | S. cerevisiae deletion strains, locus YER167W, strain BCK2, active compounds read low 0.989 | S. cerevisiae deletion strains, locus YGL078C, strain dbp3, active compounds read low 0.997 | S. cerevisiae deletion strains, locus YGL086W, strain mad1, active compounds read low 0.965 | S. cerevisiae deletion strains, locus YGL248W, strain PDE1, active compounds read low 0.98 | S. cerevisiae deletion strains, locus YGR078C, strain PAC10, active compounds read low 0.995 | S. cerevisiae deletion strains, locus YGR135W, strain pre9, active compounds read low 1.02 | [22] 0.978 | S. cerevisiae deletion strains, locus YGR252W, strain gcn5, active compounds read low 0.937 | [1] 0.989 and 0.965 | S. cerevisiae deletion strains, locus YHR079C, strain IRE1 (second series), active compounds read low 0.992 | [2] 0.956 | S. cerevisiae deletion strains, locus YHR094C, strain hxt1, active compounds read low 0.989 | S. cerevisiae deletion strains, locus YHR129C, strain ARP1, active compounds read low 0.993 | S. cerevisiae deletion strains, locus YHR200W, strain rpn10, active compounds read low 0.992 | S. cerevisiae deletion strains, locus YIL066C, strain RNR3, active compounds read low 0.968 | S. cerevisiae deletion strains, locus YIL073C, strain SPO22, active compounds read low 0.986 | S. cerevisiae deletion strains, locus YIL125W, strain kgd1, active compounds read low 0.985 | S. cerevisiae deletion strains, locus YIR030C, strain dcg1, active compounds read low 0.978 | [3] 1.03 and 0.98 | S. cerevisiae deletion strains, locus YJL134W, strain LCB3, active compounds read low 0.979 | S. cerevisiae deletion strains, locus YJL168C, strain set2, active compounds read low 0.995 | S. cerevisiae deletion strains, locus YJL187C, strain SWE1 (second series), active compounds read low 1 | S. cerevisiae deletion strains, locus YJR043C, strain POL32, active compounds read low 1.01 | [4] 0.913 | [23] 0.98 | S. cerevisiae deletion strains, locus YKL009W, strain mrt4, active compounds read low 0.95 | S. cerevisiae deletion strains, locus YKL068W, active compounds read low 0.998 | S. cerevisiae deletion strains, locus YKL085W, strain MDH1 (second series), active compounds read low 0.987 | S. cerevisiae deletion strains, locus YKL085W, strain MDH1, active compounds read low 0.987 | S. cerevisiae deletion strains, locus YKL190W, strain CNB1, active compounds read low 0.99 | S. cerevisiae deletion strains, locus YKR001C, strain vps1, active compounds read low 0.988 | S. cerevisiae deletion strains, locus YLR039C, strain RIC1, active compounds read low 0.983 | S. cerevisiae deletion strains, locus YLR058C, strain SHM2, active compounds read low 0.967 | S. cerevisiae deletion strains, locus YLR102C, strain apc9, active compounds read low 0.993 | [5] 0.956 | S. cerevisiae deletion strains, locus YLR262C, strain YPT6, active compounds read low 0.937 | S. cerevisiae deletion strains, locus YLR268W, strain sec22, active compounds read low 1.07 | S. cerevisiae deletion strains, locus YLR330W, strain CHS5, active compounds read low 0.977 | S. cerevisiae deletion strains, locus YLR342W, strain FKS1 (second series), active compounds read low 0.985 | S. cerevisiae deletion strains, locus YLR371W, strain rom2, active compounds read low 0.972 | S. cerevisiae deletion strains, locus YLR418C, strain cdc73, active compounds read low 0.956 | S. cerevisiae deletion strains, locus YML016C, strain PPZ1, active compounds read low 0.978 | S. cerevisiae deletion strains, locus YML032C, strain rad52, active compounds read low 1 | S. cerevisiae deletion strains, locus YML124C, strain tub3, active compounds read low 0.985 | S. cerevisiae deletion strains, locus YMR078C, strain ctf18, active compounds read low 0.987 | S. cerevisiae deletion strains, locus YMR223W, strain ubp8, active compounds read low 0.971 | [14] 0.978 | [15] 1.01 | S. cerevisiae deletion strains, locus YNL067W, strain RPL9B, active compounds read low 1.01 | [16] 0.968 | [17] 1 | [6] 0.9 | S. cerevisiae deletion strains, locus YNL233W, strain BNI4, active compounds read low 0.996 | S. cerevisiae deletion strains, locus YNL250W, strain rad50, active compounds read low 0.987 | S. cerevisiae deletion strains, locus YNL271C, strain bni1, active compounds read low 0.999 | S. cerevisiae deletion strains, locus YNL298W, strain CLA4, active compounds read low 0.99 | S. cerevisiae deletion strains, locus YNL307C, strain MCK1, active compounds read low 0.983 | [27] 0.982 | S. cerevisiae deletion strains, locus YNR052C, strain pop2, active compounds read low 1.01 | S. cerevisiae deletion strains, locus YOL006C, strain TOP1, active compounds read low 0.966 | S. cerevisiae deletion strains, locus YOL012C, strain htz1 1.08 | S. cerevisiae deletion strains, locus YOL147C, strain pex11, active compounds read low 0.987 | S. cerevisiae deletion strains, locus YOR061W, strain CKA2, active compounds read low 0.974 | S. cerevisiae deletion strains, locus YOR069W, strain VPS5, active compounds read low 0.986 | S. cerevisiae deletion strains, locus YOR136W, strain idh2, active compounds read low 0.981 | S. cerevisiae deletion strains, locus YOR144C, strain elg1, active compounds read low 0.991 | S. cerevisiae deletion strains, locus YOR184W, strain ser1, active compounds read low 0.974 | [7] 0.964 | S. cerevisiae deletion strains, locus YOR316C, strain cot1, active compounds read low 0.992 | [24] 0.963 | [25] 0.989 | [8] 0.961 | S. cerevisiae deletion strains, locus YPR119W, strain clb2, active compounds read low 0.987 | S. cerevisiae deletion strains, locus YPR141C, strain kar3, active compounds read low 0.979 | S. cerevisiae deletion strains, locus YPR163C, strain tif3, active compounds read low 0.992 | S. cerevisiae deletion strains, locus YPR167C, strain met16, active compounds read low 0.997 | S. cerevisiae deletion strains, strain wtn01, active compounds read low 1.01 | S. cerevisiae strains, strain wild type, active compounds read low 0.98
